Here are results for twelve compounds from PubChem BioAssay (EPA / NIEHS).

SMILES strings stand for the structures. Results filed as inconclusive are left out. Activity calls are given as the source filed them. Rule for the calls, unless noted: active = hit-call score of the fitted dose curve at least 0.9, where 1 is the maximum; inactive = score below 0.9.

Assay [1] is described as follows: ATG_PXRE_CIS: Attagene CIS-FACTORIAL HepG2 Assay for human Pregnane X Receptor Element (PXRE) (AID 2282957). Conditions: HepG2 Attagene CIS-FACTORIAL PXRE reporter, mRNA; actives raise or lower the signal. The method, boiled down: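 Using HepG2 transfected with multiple reporter transcription units, endogenous factor-driven transcription was scored as reporter mRNA after 24 h exposure.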

Assay [2] is described as follows: ATG_PPRE_CIS: Attagene CIS-FACTORIAL HepG2 Assay for human Peroxisome Proliferator-activated Response Element (PPRE) (AID 2282958). As to conditions: HepG2 PPRE cis-element reporter, Attagene transcription factor profiling; actives raise or lower the signal. The method, boiled down:
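Multiplexed reporter transcription units under cis-regulatory promoters were transfected into HepG2 cells to capture endogenous factor activity. A 24 h incubation preceded RNA isolation and fluorescent RT-PCR fragment analysis.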

Assay [3] can be described thus: ATG_RORE_CIS: Attagene CIS-FACTORIAL HepG2 Assay for human RAR-related Orphan Receptor Element (RORE) (AID 2282959). As to conditions: HepG2 Attagene cis-factorial RORE reporter, mRNA; actives raise or lower the signal. The gist of the method:
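Fluorescence intensity of reporter-specific cDNA fragments, separated by capillary electrophoresis, gives the signal. Source: HepG2 liver cells transiently transfected with cis-element reporters and exposed 24 h; DMSO-normalized bidirectional fit.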

A short description of assay [4]: ATG_Sox_CIS: Attagene CIS-FACTORIAL HepG2 Assay for human SRY-box transcription factor (SOX) (AID 2282960). Conditions: HepG2 Attagene cis-factorial SOX reporter, mRNA; actives raise or lower the signal. The method, boiled down: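 After 24 h of chemical treatment, transfected HepG2 reporter cells are lysed for total RNA. Transcript levels come from RT-PCR with labelled primer extension and capillary electrophoresis, analysed bidirectionally versus DMSO.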

The target of assay [5] is Transcription factor Sp1 (Homo sapiens) (UniProt P08047). The assay can be described thus: ATG_Sp1_CIS: Attagene CIS-FACTORIAL HepG2 Assay for human Specificity Protein 1 (Sp1) (AID 2282961). As to conditions: HepG2 Sp1 cis-reporter transcription, actives raise or lower the signal. The method, boiled down: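 Sp1-driven reporter mRNA, read as capillary electrophoresis fluorescence after RT-PCR, in transiently transfected HepG2 cells dosed for 24 h; signal change in either direction relative to DMSO.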
Chain of Transcription factor Sp1 (Homo sapiens) (P08047 whole entry, looked up): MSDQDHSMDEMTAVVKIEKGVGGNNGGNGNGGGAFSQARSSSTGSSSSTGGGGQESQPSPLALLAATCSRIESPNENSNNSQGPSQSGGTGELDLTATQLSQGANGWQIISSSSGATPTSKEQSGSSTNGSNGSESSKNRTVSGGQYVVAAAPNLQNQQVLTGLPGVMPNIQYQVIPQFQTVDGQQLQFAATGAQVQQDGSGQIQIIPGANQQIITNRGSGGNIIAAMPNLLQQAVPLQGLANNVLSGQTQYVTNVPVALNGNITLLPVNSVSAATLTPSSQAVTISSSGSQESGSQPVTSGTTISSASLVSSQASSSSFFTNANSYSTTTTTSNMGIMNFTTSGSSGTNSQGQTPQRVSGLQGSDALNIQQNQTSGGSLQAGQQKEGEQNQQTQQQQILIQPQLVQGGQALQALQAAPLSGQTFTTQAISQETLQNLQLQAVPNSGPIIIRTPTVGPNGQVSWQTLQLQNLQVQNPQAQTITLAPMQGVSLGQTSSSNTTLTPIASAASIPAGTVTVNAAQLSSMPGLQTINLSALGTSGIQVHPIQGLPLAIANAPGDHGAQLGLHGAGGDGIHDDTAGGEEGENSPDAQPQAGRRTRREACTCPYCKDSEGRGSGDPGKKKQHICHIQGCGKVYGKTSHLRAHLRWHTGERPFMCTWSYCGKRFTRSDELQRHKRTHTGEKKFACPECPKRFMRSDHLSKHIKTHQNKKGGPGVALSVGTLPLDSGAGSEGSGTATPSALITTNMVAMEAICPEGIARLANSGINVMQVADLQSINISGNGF

A short description of assay [6]: ATG_SREBP_CIS: Attagene CIS-FACTORIAL HepG2 Assay for human Sterol Regulatory Element Binding (SREBP) (AID 2282962). Conditions: HepG2 Attagene cis-factorial SREBP reporter, mRNA; actives raise or lower the signal. The gist of the method: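 Endogenous SREBP activity read as cis-element-driven reporter transcript in transiently transfected HepG2, 24 h post-dosing; quantified via RT-PCR plus capillary electrophoresis of fluorescent fragments. Gain or loss of signal fitted relative to DMSO baseline.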

For assay [7], the target named is Signal transducer and activator of transcription 3 (Homo sapiens) (UniProt P40763). The assay can be described thus: ATG_STAT3_CIS: Attagene CIS-FACTORIAL HepG2 Assay for human Signal Transducer and Activator of Transcription 3 (STAT3) (AID 2282963). Conditions: HepG2, Attagene cis-factorial STAT3 reporter transcription; actives raise or lower the signal. The gist of the method: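 Readout: fluorescent reporter mRNA fragments resolved by capillary electrophoresis. Setup: HepG2 transfected with MRTUs reporting endogenous transcription-factor activity, dosed 24 h. Gain or loss of signal fitted bidirectionally against DMSO control.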
Chain of Signal transducer and activator of transcription 3 (Homo sapiens) (P40763 whole entry, looked up, the tested form may be a part): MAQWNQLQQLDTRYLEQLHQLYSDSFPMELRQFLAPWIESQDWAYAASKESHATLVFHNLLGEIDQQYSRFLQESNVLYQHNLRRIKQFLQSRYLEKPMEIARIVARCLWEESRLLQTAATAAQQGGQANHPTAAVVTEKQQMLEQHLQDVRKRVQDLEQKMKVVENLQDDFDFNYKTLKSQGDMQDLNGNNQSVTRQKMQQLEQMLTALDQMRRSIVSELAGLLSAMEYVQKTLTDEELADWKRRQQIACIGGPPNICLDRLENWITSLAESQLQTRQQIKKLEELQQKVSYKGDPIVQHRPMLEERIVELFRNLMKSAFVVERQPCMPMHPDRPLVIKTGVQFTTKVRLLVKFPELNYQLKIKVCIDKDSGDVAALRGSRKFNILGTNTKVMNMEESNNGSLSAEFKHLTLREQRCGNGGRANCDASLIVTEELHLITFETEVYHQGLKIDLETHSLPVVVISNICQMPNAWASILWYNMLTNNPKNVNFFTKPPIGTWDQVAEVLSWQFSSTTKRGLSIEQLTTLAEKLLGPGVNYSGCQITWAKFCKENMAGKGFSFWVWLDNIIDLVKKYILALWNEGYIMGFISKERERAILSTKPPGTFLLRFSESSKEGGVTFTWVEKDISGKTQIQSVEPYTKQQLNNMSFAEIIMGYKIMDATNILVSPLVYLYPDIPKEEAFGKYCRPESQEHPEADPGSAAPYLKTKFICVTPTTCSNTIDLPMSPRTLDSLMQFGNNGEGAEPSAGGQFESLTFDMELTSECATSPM

Assay [8] in a line: ATG_TA_CIS: Attagene CIS-FACTORIAL HepG2 Assay for human TA Basal Promoter (AID 2282964). As to conditions: HepG2 Attagene CIS-factorial TA basal promoter reporter; actives raise or lower the signal. The method, boiled down:
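HepG2 cells transiently transfected with multiplexed cis-promoter reporter units, dosed 24 h. Reporter mRNA measured by RT-PCR, 6-FAM labelling, HpaI digestion and capillary electrophoresis; bidirectional fit versus DMSO baseline, serving as background control.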

Assay [9] in a line: ATG_TCF_b_cat_CIS: Attagene CIS-FACTORIAL HepG2 Assay for human T-Cell-Factor with beta-catenin (TCF/b-cat) (AID 2282965). Conditions: HepG2 TCF/beta-catenin cis-reporter transcription, actives raise or lower the signal. The method, boiled down:
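HepG2 cells transiently transfected with cis-promoter-driven multiplexed reporter units; reporter mRNA measured 24 h after dosing by RT-PCR, FAM labelling, HpaI digestion and capillary electrophoresis. Bidirectional fitting relative to DMSO baseline.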

Assay [10] in a line: ATG_TAL_CIS: Attagene CIS-FACTORIAL HepG2 Assay for human TAL Basal Promoter (AID 2282966).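 Note: background control endpoint measuring basal TAL promoter reporter mRNA not a specific factor.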 As to conditions: HepG2 Attagene cis-factorial TAL promoter reporter; actives raise or lower the signal. The method, boiled down:
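After 24 hours of chemical exposure, transfected HepG2 cells yielded RNA that was converted to 6-FAM-labelled, HpaI-digested reporter fragments for capillary electrophoresis. Values derive from bidirectional fitting against DMSO controls.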

A short description of assay [11]: ATG_TGFb_CIS: Attagene CIS-FACTORIAL HepG2 Assay for human Transforming Growth Factor (TGF) (AID 2282967). Conditions: HepG2 Attagene CIS TGFb reporter, mRNA transcription; actives raise or lower the signal. The gist of the method:
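HepG2 cells transiently transfected with cis-promoter-driven multiplexed reporter units; 24 h compound exposure. Reporter mRNA measured by RT-PCR, 6-FAM labeling, HpaI digestion and capillary electrophoresis; bidirectional fit versus DMSO baseline.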

The nature of assay [12]: ATG_VDRE_CIS: Attagene CIS-FACTORIAL HepG2 Assay for human Vitamin D Receptor Element (VDRE) (AID 2282968). As to conditions: HepG2 VDRE cis-reporter transcription, actives raise or lower the signal. The gist of the method:
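Transient MRTU transfection of HepG2, 24 h compound exposure. Readout: reporter transcripts via RT-PCR and capillary electrophoresis, fluorescence. Bidirectional fit vs DMSO.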

For assay [13], the target named is Estrogen receptor (Homo sapiens) (UniProt P03372). The assay can be described thus: ATG_ERa_TRANS: Attagene TRANS-FACTORIAL HepG2 Assay for human Estrogen Receptor alpha (ERa) (AID 2282970; active = hit-call score of the fitted dose curve at least 0.9, where 1 is the maximum). As to conditions: HepG2 Attagene TRANS ERa GAL4 reporter, mRNA. The method, boiled down: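 Liver-derived HepG2 cells expressing chimeric nuclear receptor-Gal4 proteins from transient transfection were exposed for 24 hours. Gain of reporter mRNA signal versus DMSO, read by capillary electrophoresis of FAM-labelled PCR products, was recorded.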
Chain of Estrogen receptor (Homo sapiens) (P03372 whole entry, looked up, the tested form may be a part): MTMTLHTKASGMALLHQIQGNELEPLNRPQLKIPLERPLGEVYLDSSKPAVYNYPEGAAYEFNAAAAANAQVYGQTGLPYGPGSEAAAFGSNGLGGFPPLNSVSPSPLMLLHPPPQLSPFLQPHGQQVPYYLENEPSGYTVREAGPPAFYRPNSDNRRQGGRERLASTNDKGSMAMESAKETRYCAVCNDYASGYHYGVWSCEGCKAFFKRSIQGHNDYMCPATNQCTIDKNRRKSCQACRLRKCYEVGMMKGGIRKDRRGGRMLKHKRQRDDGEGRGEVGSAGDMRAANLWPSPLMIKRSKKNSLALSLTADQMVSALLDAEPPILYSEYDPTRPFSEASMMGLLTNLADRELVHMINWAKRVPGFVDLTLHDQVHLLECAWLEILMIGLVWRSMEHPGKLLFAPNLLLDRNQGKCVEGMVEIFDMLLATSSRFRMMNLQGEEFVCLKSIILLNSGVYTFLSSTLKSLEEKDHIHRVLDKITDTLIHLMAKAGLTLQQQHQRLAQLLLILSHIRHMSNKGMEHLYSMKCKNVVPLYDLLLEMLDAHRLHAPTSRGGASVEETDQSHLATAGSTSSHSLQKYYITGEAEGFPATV

Assay [14] addresses X-box-binding protein 1 (Homo sapiens) (UniProt P17861). The assay can be described thus: ATG_Xbp1_CIS: Attagene CIS-FACTORIAL HepG2 Assay for human X-box Binding Protein 1 (XBP1) (AID 2282972). As to conditions: HepG2 XBP1 cis-element reporter, Attagene multiplex; actives raise or lower the signal. The method, boiled down:
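Reporter transcripts were quantified by RT-PCR with fluorescent primer extension and capillary electrophoresis after 24 h chemical exposure. Cells: transiently transfected HepG2 carrying cis-regulated reporter constructs; data fitted bidirectionally relative to DMSO.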

Assay [15] has as its target Paired box protein Pax-6 (Homo sapiens) (UniProt P26367). The assay can be described thus: ATG_Pax6_CIS: Attagene CIS-FACTORIAL HepG2 Assay for human Paired Box 6 (PAX6) (AID 2282956). As to conditions: HepG2 CIS-FACTORIAL PAX6 reporter transcription, RNA readout; actives raise or lower the signal. The gist of the method: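 Read-out is reporter transcript level, measured by RT-PCR with fluorescent primer extension and capillary electrophoresis after 24 h dosing of transfected HepG2 cells. Activity in either direction fitted relative to DMSO control.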

The nature of assay [16]: ATG_GAL4_TRANS: Attagene TRANS-FACTORIAL HepG2 Assay for GAL4 (Internal Marker) (AID 2282976; active = hit-call score of the fitted dose curve at least 0.9, where 1 is the maximum). Conditions: HepG2 Attagene TRANS GAL4 internal marker reporter. The method, boiled down:
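First, HepG2 cells were transfected with reporter units under GAL4-UAS control. Next, they were treated with chemical for 24 h. Finally, RNA was reverse-transcribed, PCR-amplified, FAM-labelled and resolved by capillary electrophoresis, with induction scored against DMSO.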

The nature of assay [17]: ATG_M_19_TRANS: Attagene TRANS-FACTORIAL HepG2 Assay for M19 Transcription Factor (Internal Marker) (AID 2282974; active = hit-call score of the fitted dose curve at least 0.9, where 1 is the maximum). Conditions: HepG2 Attagene TRANS-FACTORIAL M19 internal marker reporter. The method, boiled down:
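Measured here: internal-marker reporter transcript from HepG2 cells transfected with MRTUs, harvested at 24 h. cDNA PCR products were 6-FAM labelled by primer extension, cut with HpaI for 2 h at 37 C, and resolved by CE.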

Chain of X-box-binding protein 1 (Homo sapiens) (P17861 whole entry, looked up): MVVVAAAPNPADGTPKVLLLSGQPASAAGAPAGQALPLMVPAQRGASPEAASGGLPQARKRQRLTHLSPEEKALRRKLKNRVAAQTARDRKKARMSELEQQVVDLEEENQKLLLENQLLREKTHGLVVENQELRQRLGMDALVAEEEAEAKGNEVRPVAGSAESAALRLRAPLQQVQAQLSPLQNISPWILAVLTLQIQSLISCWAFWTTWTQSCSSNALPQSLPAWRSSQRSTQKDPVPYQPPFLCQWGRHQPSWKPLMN
Chain of Paired box protein Pax-6 (Homo sapiens) (P26367 whole entry, looked up): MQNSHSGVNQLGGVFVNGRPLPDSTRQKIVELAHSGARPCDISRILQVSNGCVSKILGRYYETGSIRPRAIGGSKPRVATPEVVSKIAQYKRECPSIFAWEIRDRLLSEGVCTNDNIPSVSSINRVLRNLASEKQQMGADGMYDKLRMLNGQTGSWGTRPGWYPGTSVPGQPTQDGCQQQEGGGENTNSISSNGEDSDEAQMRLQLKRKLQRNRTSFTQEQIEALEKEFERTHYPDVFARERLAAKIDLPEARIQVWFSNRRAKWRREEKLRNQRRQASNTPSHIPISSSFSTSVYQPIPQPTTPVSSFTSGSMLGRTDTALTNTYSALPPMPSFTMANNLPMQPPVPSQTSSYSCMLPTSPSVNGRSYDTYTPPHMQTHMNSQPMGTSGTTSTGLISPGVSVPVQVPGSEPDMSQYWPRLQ

With `CCOC(=O)C1=NOC(c2ccccc2)(c2ccccc2)C1`, in assay [1], the AC50 is 18.3 µM (active). For the same compound, the outcome in assay [2], in [3], in assay [4], in assay [5], in [6] and in assay [7] was inactive. Also, the outcome in [8], in assay [9], in assay [10], in [11], in [12] and in assay [13] was inactive. In addition, in assay [14], the result was inactive.
Consider `c1ccc2sc(SSN3CCOCC3)nc2c1`, for which the AC50 was 100 µM (active) in assay [15]; 138 µM (active) in assay [4]; 70.4 µM (active) in assay [5]; 59.2 µM (active) in assay [6]; 139 µM (active) in assay [7]; 100 µM (active) in assay [14]. The compound was called inactive in assay [1], in assay [3], in [9], in assay [10], in assay [11] and in assay [12]. Further, the compound was classed as inactive in assay [13].
For `C1CCSC1`, the call in assay [15], in [1], in assay [5], in assay [6], in [7] and in [8] was inactive. The result in assay [9], in assay [10], in assay [11] and in assay [14] was inactive.
For the compound `CC(C=O)c1ccccc1` (configuration not stated), the half-maximal activity concentration (AC50) is 6.81 µM (active) in assay [1] and 9.33 µM (active) in assay [12]. The compound was called inactive in assay [2], in assay [3], in assay [4], in [5], in [6] and in assay [7]. In addition, the compound was classed as inactive in [8], in assay [9], in assay [10], in [11], in [13] and in assay [14]. Further, in assay [16], the call was inactive.
With `C=CC(C)(O)CC/C=C(\C)CC` (configuration not stated), the compound was classed as inactive in assay [15], in [3], in assay [4], in [5], in assay [6] and in [7]. Also, the compound was called inactive in assay [8], in assay [9], in [10], in [11], in [14] and in assay [17]. Also, the values for the AC50 in [1] and in [13] were 4.25 µM (active) and 30.3 µM (active), respectively.
Regarding `CC(=O)OC1CCCCC1`, the outcome in assay [15], in [1], in assay [3], in assay [4], in assay [5] and in [6] was inactive. Moreover, the outcome in assay [7], in [8], in [9], in assay [10], in assay [11] and in assay [12] was inactive. Also, the compound was classed as inactive in assay [14] and in [16].
In the case of `CCCCCCCCCCCCCc1ccccc1`, the compound was called inactive in [15], in assay [1], in assay [5], in [6], in assay [7] and in assay [8]. Besides, the compound was classed as inactive in assay [9], in [10], in assay [11], in assay [12] and in assay [14].
For the compound `CCCCCCCCCCCC(C)=O`, the call in [15], in assay [3], in assay [4], in [7], in [8] and in assay [12] was inactive. Further, the call in assay [14], in assay [17] and in assay [16] was inactive. Besides, the AC50 in [1] is 25.6 µM (active); in assay [5], 154 µM (active); in [6] it was 141 µM (active); in assay [9], 161 µM (active); in assay [10] it was 178 µM (active); in assay [11], 166 µM (active). Besides, the AC50 in [13] was 11.6 µM (active).
Turning to `Cc1ccccc1CCO`, the result in assay [15], in assay [3], in assay [4], in assay [5], in [6] and in [7] was inactive. Besides, the compound was called inactive in assay [8], in assay [9], in assay [10], in assay [11], in [12] and in assay [14]. In addition, in [17], the compound was classed as inactive. For the same compound, in assay [1], the AC50 was 26.6 µM (active).
On to `C=CCCCCCCCCOC(C)=O`, for which the result in assay [15], in assay [1], in assay [3], in assay [4], in [5] and in [6] was inactive. Besides, the outcome in [7], in assay [8], in assay [9], in assay [10], in assay [11] and in [13] was inactive. Further, the outcome in assay [14], in assay [17] and in assay [16] was inactive.
Consider `CC(=O)CCC=C(C)C`, for which the compound was called inactive in assay [1], in assay [4], in [5], in assay [6], in assay [7] and in assay [8]. In addition, the result in assay [9], in [10], in assay [11], in assay [12], in assay [13] and in assay [14] was inactive. The outcome in assay [16] was inactive.
Take `Nc1ccnc(=O)[nH]1`: the compound was called inactive in [15], in [1], in assay [3], in [5], in assay [6] and in [8]. Also, the outcome in [9], in assay [10], in assay [11], in assay [12], in assay [13] and in assay [14] was inactive. Moreover, in assay [17], the outcome was inactive.
